Experimental findings from PubChem BioAssay AID1745849 (National Center for Advancing Translational Sciences (NCATS), 2022) are described below.

In all, about 2,100 compounds went through this assay and about 320 (15%) were called active. About 52% were inconclusive and are not listed. The list shows a part of the results. Unmarked numbers belong to inactive results. Calls follow the shape of the dose curve; as a rule, active = well fitted cell-killing curve with a large enough effect; inconclusive = small, poorly fitted or top-dose-only effect, or effect the other way; inactive = flat fitted curve, though single readings scatter.
% is scaled to controls: 0 for no effect and ±100 for the full control effect; potency is read from the fitted curve at half-maximal effect.

The nature of the assay: Viability Counterscreen for CMV-Luciferase Assay of Inhibitors of ATXN expression. Also: nearly all actives have a fitted effect of over 55% in size. The following applies: HEK-293 CMV-luciferase cells viability, protease fluorescence, 24 h; series mostly up to 57.5 µM. An excerpt:
PI: Daniel Scoles Ph.D. University of Utah School of Medicine, Salt Lake City, Utah MLPCN Grant: NS073009 Spinocerebellar ataxia type 2 (SCA2) is a multisystem neurodegenerative disease caused by a dominantly acting mutation leading to expansion of a polyQ domain in the ataxin-2 protein (ATXN2). SCA2 patients develop progressive ataxia and later lose function in other neuronal systems. Prominent parkinsonian signs develop in some patients. Like many neurodegenerative disorders, no symptomatic or disease-modifying treatments are known. The primary objective of the proposed research is to identify compounds inhibiting ATXN2 expression and to test them for efficacy in SCA2 mouse models. We have developed a cell-based assay paired with an in vivo mouse model using identical luciferase expression constructs. This approach takes advantage of an ATXN2-luciferase transgene, with the luciferase gene flanked by the upstream and downstream portions of the ATXN2 gene. Here we describe a 5-7 dose quantitative high thoroughput screen (qHTS) for compounds lowering ATXN2 expression. We screened the NIH Molecular Libraries Small Molecule Repository (MLSMR) and NCGC's mechanistically annotated (MIPE) and drug repurposing (NPC) collections of compounds for lowering expression of an ATXN2-luciferase reporter in HEK-293 cells. The assay is a multiplexed cell viability assay to ensure target reduction in the absence of cytotoxicity. Secondary qHTS assays included a CMV-luciferase reporter expressed in HEK-293 cells as well as a biochemical assay using recombinant luciferase to detect inhibitors of the reporter enzyme. Compounds that inhibit ATXN2 expression but is not cytotoxic were selected for confirmatory and secondary screens.
PROTOCOL TABLE (as described by Inglese J, Shamu CE and Guy RK. 2007) SEQUENCE No. (e.g., 1, 2, 3, etc.); […] (e.g., Cells, Incubation, Reagent, etc.); VALUE; DESCRIPTION. 1; Cells; 4 uL; white, solid bottom, 1536-well Greiner assay plate. 2; Incubation; 2 hr; 37 degree C in 5% humidified CO2. 3; Compounds; 23 nL; Kalypsis pintool (Wako USA) equipped with a 1536-well pin head. 4; Incubation; 24 hr; 37 degree C in 5% humidfified CO2. 5; Reagent; 1 uL; Gly-Phe-7-Amino-4-trifluoromethylcoumarin. 6; Incubation; 30 min; 37 degree C in 5% humidfified CO2. 7; Detection; Fluorescence; Viewlux plate reader (PerkinElmer). 8; Reagent; 3 uL; SteadyGlo luciferase solution (Promega). 9; Incubation; 5 min; room temperature. 10; Detection; Luminescence; ViewLux plate reader (PerkinElmer). NOTES (numbers refer to Sequence numbers above) 1. HEK-293 cells expressing CMV-luciferase reporter (designated as SC cells) were suspended in phenol-red free DMEM and dispensed in assay plates using a Multidrop Combi dispenser (Thermo Fisher Scientific). 2. Assay plates were incubated. Evaporation was prevented by covering assay plates with metal lids containing holes to allow gas diffusion. 3. Compounds were added in a dose response manner with the final concentrations of 57, 11.4, 2.28, 0.46, 0.091, 0.018, 0.0037 uM. Vehicle-only plates, with DMSO being pin-transferred to columns 5-48, were inserted uniformly at the beginning and the end of each library to monitor and record any shifts in assay performance. 5. 125 uM Gly-Phe-7-Amino-4-trifluoromethylcoumarin (MP Biomedicals) working concentration was used at a final concentration of 25 uM. 7. To assess cell viability; the assay plates were read using the ViewLux high-throughput CCD imager (PerkinElmer), wherein single end-point fluorescence measurement was acquired (excitation 405/10; emission 540/25 nm). 8. Detection reagent SteadyGlo Luciferase (Promega) was added to the assay plate. 10. Luminescence is then measured on the ViewLux imager equipped with a clear emission filter using a 2 sec exposure. […]
Background: A counterscreen serves to expose hits that act by an unwanted route or on another target.
In the case of `C[C@]12CCC3C(CCC4=CC(O)CC[C@@]43/C=N/O)C1(O)CCC2C1=CC(=O)OC1` (some centres not stated), the Potency is 1.41 µM (active).

Consider `CCCCCOc1ccc(C)cc1CN(CCCl)CCCl`, for which the Potency is 22.4 µM (active).

On to `CN1C(=O)NC(=O)/C(=C\C=C\c2ccccc2[N+](=O)[O-])C1=O`, for which the Potency was 7.94 µM (active).

Consider `N[C@@H](Cc1ccc(N(CCCl)CCCl)cc1)C(=O)O`, for which the Potency is 12.6 µM (active).

Take `CSCCC(c1nnnn1-c1c(C)cccc1C)N1CCC2(CC1)C(=O)NCN2c1ccccc1` (configuration not stated): the Potency is 28.2 µM (active).

`COc1cccc2c1C(=O)c1c(O)c3c(c(O)c1C2=O)CC(O)(C(C)=NO)CC3OC1CC(N)C(O)C(C)O1` (configuration not stated): the Potency is 14.1 µM (active).

Consider `O=C(Nc1ccc(OC(=O)N2CCCCC2)cc1)N1CCOCC1`, for which the Potency entry was “inactive”.

As to `O=C(NN=Cc1ccc(N(CCCl)CCCl)cc1)c1cc(=O)[nH]c(=O)[nH]1`, the Potency result was “inactive”.

In the case of `C[C@]12CC[C@H](O)C[C@H]1CC[C@@H]1[C@@H]2CC[C@]2(C)[C@@H](C3=CC(=O)OC3)CC[C@]12O`, the Potency is 0.794 µM (active).

Consider `CCC(C)(O)C(=O)OC1C(=O)OC2CC3C(C)=CC(=O)C(O)C3(C)C3C4(O)OCC23C1C(C)C4O` (configuration not stated), for which the Potency is 0.316 µM (active).

With `C1=NCCc2c1[nH]c1ccccc21`, the activity change, negative = cytotoxicity was 1.29% [at 11.4 µM].

As for `COc1ccc(CC2NCC(O)C2OC(C)=O)cc1` (configuration not stated), the Potency was 0.282 µM (active).

As for `O=C1NC(=O)C2(CCCc3ccc(N(CCCl)CCCl)cc32)N1` (configuration not stated), the Potency was 11.2 µM (active).

`COc1ccc(CC2C(=O)NC(C)C(=O)N(C)C3C(=O)N(C)C(Cc4ccc(O)c(c4)Oc4ccc(cc4)C3O)C(=O)NC(C)C(=O)NC(C)C(=O)N2C)cc1` (configuration not stated): the Potency is 0.355 µM (active).

Consider `Cc1ccc(-c2nc(N(C)C3CCN(C)CC3)c3ccccc3n2)cc1`, for which the Potency result is “inactive”.

In the case of `CC12CCC(O)CC1CCC1C2CCC2(C)C(C3=CC(=O)OC3)C(O)CC12O` (configuration not stated), the Potency was 7.94 µM (active).

Consider `C[C@H]1CCC[C@@H](O)CCC/C=C/c2cc(O)cc(O)c2C(=O)O1`, for which the Potency was 1.58 µM (active).

`Oc1c(Cl)cccc1Cc1cc(Cl)cc(Cl)c1O`: the Potency is 15.8 µM (active).

On to `O=c1[nH]c2ccccc2n1C1CCN(C(CCc2ccccc2)c2nnnn2C2CCCC2)CC1` (configuration not stated), for which the Potency was 11.2 µM (active).

With `c1ccc2sc(N3CCNCC3)nc2c1`, the Potency result was “inactive”.

Turning to `CCCCCCC(=O)N/N=C/c1c(O)n(CCCC)c(=S)[nH]c1=O`, the Potency result was “inactive”.

`CCCCCCC(=O)N/N=C/c1c(O)n(CCc2ccccc2)c(=O)[nH]c1=O`: the Potency was 8.91 µM (active).

Take `CC(C)CNc1c2c(nc3ccccc13)CCC2`: the activity change, negative = cytotoxicity was -29.7% [at 11.4 µM].

In the case of `C[C@@H]1C[C@@H]([C@H](O)CC2CC(=O)NC(=O)C2)C(=O)[C@@H](C)C1`, the Potency is 1.78 µM (active).

Turning to `COC(=O)c1nc(-c2ccc3c(n2)C(=O)C(N)=C(OC)C3=O)c(N)c(-c2ccc(OC)c(OC)c2O)c1C`, the Potency is 20 µM (active).

Regarding `CC(=O)OC1CC2(O)C3CCC4CC(O)CCC4(C)C3CCC2(C)C1C1=CC(=O)OC1` (configuration not stated), the Potency was 0.501 µM (active).

As for `O=C1NC(=O)N(CCc2ccc(F)cc2)C(=O)/C1=C/C=C/c1ccccc1`, the Potency was 7.94 µM (active).

With `Cc1ccc(/C=C2\C(=O)NC(=S)N(c3ccccc3F)C2=O)s1`, the Potency was 3.98 µM (active).

With `CCCCN=C[C@]12CCC(O)CC1(O)CCC1[C@@H]2CC[C@]2(C)[C@H](C3C=CC(=O)O3)CCC12O` (some centres not stated), the Potency was 1.78 µM (active).

Turning to `C[C@H]1CCC[C@H](O)CCCCCc2cc(O)cc(O)c2C(=O)O1`, the activity change, negative = cytotoxicity was -5.55% [at 11.4 µM].

With `COc1ccc(CCNCc2ccc(F)cc2)cc1OC`, the activity change, negative = cytotoxicity is -21.2% [at 11.4 µM].

For the compound `C[C@H]1[C@@H](OS(=O)(=O)O)C[C@@H]2C[C@H]([C@@H](O)c3cc(=O)[nH]c(=O)[nH]3)NC3=NC[C@H]1N32`, the Potency was 12.6 µM (active).

As to `O=C(CSC1c2ccccc2-c2ccccc21)N/N=C/c1ccccc1O`, the Potency is 3.55 µM (active).

Regarding `Cc1cccc(C)c1-n1nnnc1C(c1cc2ccccc2o1)N1CCC(n2c(=O)[nH]c3ccccc32)CC1` (configuration not stated), the Potency is 7.94 µM (active).

`CC(=NCCc1c[nH]c2ccccc12)c1c(O)n(Cc2ccccc2)c(=O)[nH]c1=O`: the Potency entry was “inactive”.

For the compound `COC1C(O)C(C)OC(OC2C(Oc3cccc4c(O)c5c(=O)oc6ccc(C)c7c(=O)oc(c34)c5c67)OC(C)C(O)C2O)C1O` (configuration not stated), the activity change, negative = cytotoxicity is 7.77% [at 11.4 µM].

On to `CC[C@@]1(O)C(=O)OCc2c1cc1n(c2=O)Cc2cc3c(NC(=O)CN)cccc3nc2-1`, for which the activity change, negative = cytotoxicity was 25.7% [at 11.4 µM].

On to `C[C@@H]1O[C@@H](O[C@@H]2C=C3CC[C@@H]4C(CC[C@]5(C)[C@@H](c6ccc(=O)oc6)CC[C@]45O)[C@@]3(C)CC2)[C@H](O)[C@H](O)[C@H]1O` (some centres not stated), for which the Potency was 8.91 µM (active).

For `CC1OC(OC2C(O)CC(OC3C(O)CC(OC4CCC5(C)C(CCC6C5CCC5(C)C(C7=CC(=O)OC7)C(O)CC65O)C4)OC3C)OC2C)CC(O)C1O` (configuration not stated), the Potency is 0.251 µM (active).

Regarding `COC12C(COC(N)=O)C3=C(C(=O)C(C)=C(N)C3=O)N1CC1C2N1C` (configuration not stated), the Potency was 12.6 µM (active).

Turning to `CC12CCC3C(CCC4(O)CC(O)CCC34C=NO)C1(O)CCC2C1=COC(=O)C1` (configuration not stated), the Potency is 0.891 µM (active).

In the case of `CN1C2CCC1/C(=C/c1ccccn1)C(=O)/C2=C\c1ccccn1`, the Potency was 0.708 µM (active).

Take `CCC(C)N1C(=O)/C(=C\c2cnc(N(C)C)nc2)C(=O)NC1=S` (configuration not stated): the Potency entry was “inactive”.

As to `CC1CC(C)CC(C)C(O)C(C#N)=CC=CCC(C2CCCC2C(=O)O)OC(=O)CC(O)C(C)C1` (configuration not stated), the Potency is 0.398 µM (active).

For the compound `COc1ccc2c(c1)C(c1ccc(N(CCCl)CCCl)cc1)=NCC2`, the Potency entry is “inactive”.

For `O=[N+]([O-])c1oc2ccc3ccccc3c2c1CCO`, the Potency is 20 µM (active).

Turning to `CCCCCn1c(=O)c(C(=O)NCc2ccccn2)c(O)c2ccccc21`, the activity change, negative = cytotoxicity was -15.5% [at 11.4 µM].

As for `COC(=O)C(O)(c1ccc(NC(=S)NC(=O)c2ccc(Cl)cc2Cl)c(C)c1)C(F)(F)F` (configuration not stated), the activity change, negative = cytotoxicity is 1.53% [at 11.4 µM].

As for `c1ccc(CNc2c3c(nc4ccccc24)CCC3)cc1`, the Potency entry was “inactive”.

`CC(C)(C)n1nnnc1C(CCc1ccccc1)N1CCC(n2c(=O)[nH]c3ccccc32)CC1` (configuration not stated): the Potency is 20 µM (active).

For `C=CCCC[C@@H]1OC(=O)CNC(=O)C([C@@H](C)CC)NC(=O)[C@@H]2CCCN2C(=O)C([C@@H](C)CC)OC(=O)[C@H](Cc2ccccc2)N(C)C(=O)[C@H](C(C)C)NC(=O)C1(C)C` (some centres not stated), the Potency was 3.55 µM (active).

Regarding `CCC1(OC(=O)CN)C(=O)OCc2c1cc1n(c2=O)Cc2cc3ccccc3nc2-1` (configuration not stated), the activity change, negative = cytotoxicity was 14.6% [at 11.4 µM].
